Among all 320,000 compounds or so, about 8,000 (2.5%) were called active. Cut-off read from the data, not from the text of the source: active = activation above about 47%; inactive = the rest. Shown is part of a subset that was picked to be rich in actives.
molecular target: Aryl hydrocarbon receptor (Homo sapiens) (UniProt P35869); assay: AHR activators, primary screen, cell-based, luminescence, luciferase reporter, human (AID 2796); settings: AHR-responsive luciferase reporter cells, at 5 µM, hits give high values;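 note: 0% = vehicle wells and 100% = reference agonist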
Sequence (P35869 whole entry, looked up): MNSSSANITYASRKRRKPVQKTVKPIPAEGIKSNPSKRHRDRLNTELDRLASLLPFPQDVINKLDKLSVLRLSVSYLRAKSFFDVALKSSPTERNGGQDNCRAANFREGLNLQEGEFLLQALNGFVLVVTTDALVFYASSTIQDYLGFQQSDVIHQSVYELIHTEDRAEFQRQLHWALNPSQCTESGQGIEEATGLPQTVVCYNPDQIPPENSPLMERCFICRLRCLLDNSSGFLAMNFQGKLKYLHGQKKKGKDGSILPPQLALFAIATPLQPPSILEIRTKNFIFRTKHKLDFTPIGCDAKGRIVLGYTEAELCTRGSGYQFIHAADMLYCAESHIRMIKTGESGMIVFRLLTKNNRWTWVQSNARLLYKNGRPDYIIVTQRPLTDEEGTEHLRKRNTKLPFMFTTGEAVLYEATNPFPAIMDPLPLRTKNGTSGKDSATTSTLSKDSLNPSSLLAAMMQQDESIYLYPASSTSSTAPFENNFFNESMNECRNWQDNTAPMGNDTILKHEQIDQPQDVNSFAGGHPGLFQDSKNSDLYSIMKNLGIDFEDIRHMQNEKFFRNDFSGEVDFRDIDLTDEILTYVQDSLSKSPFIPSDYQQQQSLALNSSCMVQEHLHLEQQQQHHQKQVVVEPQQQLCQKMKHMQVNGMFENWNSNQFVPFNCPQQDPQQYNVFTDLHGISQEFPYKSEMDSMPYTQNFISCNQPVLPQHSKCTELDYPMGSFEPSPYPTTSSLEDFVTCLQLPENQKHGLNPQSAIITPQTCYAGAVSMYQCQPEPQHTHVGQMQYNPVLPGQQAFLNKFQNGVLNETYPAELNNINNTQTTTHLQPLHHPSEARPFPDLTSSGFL

| SMILES | activation |
| --- | --- |
| O=C(NCCCn1ccnc1)c1ccccc1F | 12.6% (inactive) |
| O=C(NCC#CCSc1nnc(-c2cccc3ccccc23)o1)c1cccs1 | -2.43% (inactive) |
| CC(=O)Oc1cccc(C(=O)Nc2ccccc2NC(=O)c2cccc(OC(C)=O)c2)c1 | 2.51% (inactive) |
| CCCCN(C)CCC(=O)Nc1ccc(Cl)cc1 | 0.37% (inactive) |
| COc1ccc2nc(NC(=O)NC3CCCCC3)sc2c1 | 5.23% (inactive) |
| Cc1nc(-c2ccc([N+](=O)[O-])cc2)c(-c2ccccc2)o1 | 1.84% (inactive) |
| Nc1ncc(CN2CCCC(C(=O)Nc3ccc(-c4ccco4)cc3)C2)cn1 (centres undefined) | 5.9% (inactive) |
| COc1ccc(N2C(=O)c3cccc4cccc(c34)C2=O)nn1 | 65% (active) |
| C/C(=N/NC(=O)c1ccc(Br)o1)c1ccc(C)o1 | 52.7% (active) |
| Cc1no[n+]([O-])c1COc1ccccc1/C=C1\NC(=S)NC1=O | 25.2% (inactive) |
| O=C1c2ccccc2C(=O)C1c1ccccc1F | 1.57% (inactive) |
| Clc1ccc(CSc2nnc([C@@H]3CCCN3)o2)cc1 | 0.21% (inactive) |
| FC(F)(F)c1cnc(Oc2ccccc2-c2nnc(-c3ccc(Cl)cc3)o2)c(Cl)c1 | 1.03% (inactive) |
| CN(C(=O)Cn1nnc(-c2ccc(F)cc2)n1)C1CCS(=O)(=O)C1 (centres undefined) | -0.41% (inactive) |
| O=C1CCCCC1Sc1ccc(Cl)cc1[N+](=O)[O-] (centres undefined) | 14.3% (inactive) |
| Nc1c(C(=O)NCc2ccccc2)sc2nc3c(cc12)C(=O)CCC3 | 2.82% (inactive) |
| CN(C)c1ccc(NC(=O)CN2C3CCCC2CC(NC(=O)c2ccccc2)C3)cc1 (centres undefined) | 7.23% (inactive) |
| CCc1nnc(NC(=O)/C=C/c2ccc(C)o2)s1 | 28.2% (inactive) |
| CC(C)CCNC(=O)C1CCC(CNc2c(N3CCC(C)CC3)c(=O)c2=O)CC1 (centres undefined) | 7.38% (inactive) |
| NNc1nc2c(Cl)cccc2s1 | 115% (active) |
| COc1ccc(OC)c(N=Cc2c(O)[nH]c3ccccc23)c1 | 54.3% (active) |
| CCc1noc(C)c1C(=O)Nc1nc(-c2ccccc2)cs1 | 55.4% (active) |
| C(=N\Nc1ccc2ccccc2n1)/c1ccc2c(c1)OCO2 | 101% (active) |
| C=CCNC(=O)CSc1nc2sc(C)c(C)c2c(=O)[nH]1 | 107% (active) |

| SMILES | activation |
| --- | --- |
| COc1cccc(NC(=O)Nc2nnc(N3CCCCC3C)s2)c1 (centres undefined) | 62.3% (active) |
| CCCCNC(=S)N/N=C1\CCCCc2ccccc21 | 13.7% (inactive) |
| Nc1cccc(CCc2nc3ccccc3[nH]2)c1 | 6.68% (inactive) |
| COc1ccc(C(=O)O)cc1S(=O)(=O)NC1CCN(Cc2ccccc2)CC1 | -0.69% (inactive) |
| N#CC1=C(N)Oc2c(ccc3cccnc23)C1c1ccncc1 (centres undefined) | -0.63% (inactive) |
| O=C(O)c1cc(S(=O)(=O)NC2CCCc3ccccc32)ccc1O (centres undefined) | -0.8% (inactive) |
| O=C(NNC(=O)c1cccnc1)Nc1ccccc1 | -0.59% (inactive) |
| Cc1noc(C)c1S(=O)(=O)N(C)C[C@H]1Oc2c(NC(=O)Nc3ccc4c(c3)OCO4)cccc2C(=O)N([C@H](C)CO)C[C@@H]1C | 0.19% (inactive) |
| CCN(CC(=O)NC1CCS(=O)(=O)C1)c1nc(-c2cccnc2)nc2ccccc12 (centres undefined) | 1.86% (inactive) |
| O=C(NC(=S)Nc1ccccc1N1CCCCC1)c1ccc(F)cc1 | 19.9% (inactive) |
| O=C(Cc1cccs1)Nc1ccc([N+](=O)[O-])cc1 | 0.97% (inactive) |
| Brc1ccc2c(c1)[C@H]1OCC[C@H]1[C@@H](c1cccs1)N2 | 77.4% (active) |
| COc1ccc(N2CC(C(=O)NCCN3C(=O)S/C(=C\c4cccnc4)C3=O)CC2=O)c(OC)c1 (centres undefined) | -0.14% (inactive) |
| COc1ccccc1NC(=O)c1cc(Cl)nc2ccccc12 | 48.5% (active) |
| Cc1nn2c3cc(N4CCOCC4)ccc3nc2c2ccccc12 | 144% (active) |
| NS(=O)(=O)c1cccc(NC(=O)CN2CCCc3ccccc32)c1 | 3.96% (inactive) |
| CCN(c1ccccc1)S(=O)(=O)c1ccc(C(=O)Nc2nccs2)cc1 | 3.71% (inactive) |
| O=C(Nc1cccnc1)c1cc([N+](=O)[O-])ccc1Cl | 0.88% (inactive) |
| COc1cc(C)nc(N2CCCC(C(=O)NCC(C)C)C2)n1 (centres undefined) | 5.81% (inactive) |
| O=C(CCn1c(=S)[nH]c2cc3c(cc2c1=O)OCO3)NCc1ccc(Cl)cc1 | -0.55% (inactive) |
| O=C(Nc1ccc(Br)cc1F)C1CC(=O)N(C2CCCCC2)C1 (centres undefined) | 0.73% (inactive) |
| COc1cccc(/C=C/c2ccc3ccccc3n2)c1OC(C)=O | 8.53% (inactive) |
| CC1CCCCC1NCC(=O)Nc1ccccc1C(=O)Nc1ccccc1 (centres undefined) | -0.06% (inactive) |
| CCC1(c2ccccc2)NC(=O)N(CC(=O)Nc2ccccc2C(=O)NC2CCCC2)C1=O (centres undefined) | 1.57% (inactive) |

| SMILES | activation |
| --- | --- |
| COc1ccc(-c2[nH]nc(-c3ccccc3)c2-c2nc3ccccc3[nH]2)cc1 | 4.79% (inactive) |
| Cn1c(NC(=O)c2ccccc2)nc2ccccc21 | 76.5% (active) |
| O=C(N/N=C/c1c[nH]c2ccccc12)c1ccccc1O | 19% (inactive) |
| Brc1ccc(-c2nnc(-c3ccccc3)o2)o1 | 70.7% (active) |
| COc1cc(OC)c(N2CC(C(=O)Nc3cc(Cl)ccc3N3CCOCC3)CC2=O)cc1Cl (centres undefined) | -0.04% (inactive) |
| COc1ccc(OC)c(-c2csc(NC(=O)C3=NNC(=O)CC3)n2)c1 | 12.8% (inactive) |
| CCn1c2ccccc2c2cc(NC(=O)C/C(C)=N/NC(=O)c3ccccc3N)ccc21 | 95.2% (active) |
| Oc1ccc(C2Nc3cccc4cccc(c34)N2)cc1 | 9.92% (inactive) |
| Cc1ccc(-c2noc(CSc3nnnn3-c3ccccc3)n2)cc1 | 8.65% (inactive) |
| COc1ccc(N(CC(=O)N/N=C/c2cccs2)S(=O)(=O)c2ccc(OC)c(OC)c2)cc1 | 1.41% (inactive) |
| COCCN(C(=O)c1ccccc1F)c1c(N)n(Cc2ccccc2)c(=O)[nH]c1=O | 0.27% (inactive) |
| CCN(CC)c1ccc(/C=N/NC(=O)c2cnccn2)c(O)c1 | 22.4% (inactive) |
| CN1CCC(CN)(N2CCN(c3ccccc3)CC2)CC1 | 2.54% (inactive) |
| Cc1ccc(NC(=O)c2cc(-c3ccccc3O)n[nH]2)cc1C | -2.85% (inactive) |
| COc1cc(OC)c(C(=O)Nc2ccc(N(C)C)cc2)cc1OC | -7.49% (inactive) |
| CCOc1cc2[nH]c(=S)n(CCN3CCCCC3C)c(=O)c2cc1OCC (centres undefined) | 7.8% (inactive) |
| CN1CCN(C(=O)c2cnn(-c3ccccc3)c2NC(=O)c2ccc([N+](=O)[O-])cc2)CC1 | 4.36% (inactive) |
| c1ccc2c(c1)CCc1snnc1-2 | 2.81% (inactive) |
| Nc1nonc1-c1noc(-c2ccc(Br)o2)n1 | 14.2% (inactive) |
| COc1ccc(S(=O)(=O)N2CCCCC2)cc1NC(=O)COc1ccccc1 | -0.98% (inactive) |
| Cc1cc(O)ccc1NC1=CC(=O)CC(C)(C)C1 | 15.2% (inactive) |
| Cc1nc(NC(=O)c2cccc(Cl)c2)sc1-c1csc(Nc2cccc(Cl)c2)n1 | 85.8% (active) |
| CCn1c(SCC(=O)NC2CC2)nnc1-c1ccccc1OC | 14.6% (inactive) |
| CNC(=S)N1N=C(c2ccccc2)CC1c1ccc(Br)cc1 (centres undefined) | 1.39% (inactive) |

| SMILES | activation |
| --- | --- |
| C=CCC1(C(=O)N(C)Cc2ccccc2)CCN(C(=O)OC(C)(C)C)CC1 | 5% (inactive) |
| COc1ccc(CNC(=O)CN(c2ccc(OC)c(Cl)c2)S(=O)(=O)c2ccc(C)cc2)cc1 | 4.87% (inactive) |
| COc1ccc(NC(=O)COC(=O)c2n[nH]c3ccccc23)c(OC)c1 | 23.3% (inactive) |
| COc1ccc(-c2csc(Cc3nc(O)cs3)n2)cc1 | 47.5% (active) |
| CC1(C)CC(CCC(=O)Nc2ccccc2Cl)C(=O)O1 (centres undefined) | -0.84% (inactive) |
| Cc1cc(C)c(C#N)c(Nc2cccc(Br)c2)n1 | 19.3% (inactive) |
| N#CC1(C#N)C(C(=O)C23CC4CC(CC(C4)C2)C3)C12CCOCC2 (centres undefined) | -2.81% (inactive) |
| CCCc1cc(=S)n2c([nH]c3ccccc32)c1C#N | 63.8% (active) |
| O=C(NCCCNc1ccc([N+](=O)[O-])cc1Cl)c1ccccc1F | -0.83% (inactive) |
| Cc1nn(Cc2ccc(Cl)cc2)c(Cl)c1/C=N/NC(=O)CNc1ccccc1F | 25% (inactive) |
| O=C(CC1NCCc2ccccc21)Nc1cccc(Cl)c1 (centres undefined) | 8.99% (inactive) |
| CC(=O)Nc1nc(N(C)C)nc(N(C)C)n1 | -2.86% (inactive) |
| O=C(Nc1sc2c(c1C(=O)O)CCC2)c1ccccc1F | 13.6% (inactive) |
| c1ccc(-c2nccc(-c3ccc(-n4cnc5ccccc54)cc3)n2)nc1 | -6.06% (inactive) |
| CC(=O)c1ccccc1OCc1ccc(C(=O)c2ccccc2)cc1 | 0.89% (inactive) |
| Cc1cccc(NC(=S)Nc2ccc(Cl)c(Cl)c2)c1 | 2.86% (inactive) |
| CC1=NN(/C(=N\c2nnc(C)s2)Nc2ccccc2)[C@H](c2ccc(C)cc2)S1 | 3.18% (inactive) |
| O=C(CCc1ccccc1)Nc1ncc([N+](=O)[O-])s1 | 6.21% (inactive) |
| CCC(C)C(=O)Nc1cc([N+](=O)[O-])ccc1Cl (centres undefined) | 12% (inactive) |
| COc1c(Cl)cc(C(=O)Nc2ccc(Cl)cn2)cc1Cl | 67.2% (active) |
| CCCCOc1ccc(Cl)cc1CSc1nncn1N | 1.19% (inactive) |
| O=C(CN(c1ccc2c(c1)OCCO2)S(=O)(=O)c1ccccc1)Nc1ccc2c(c1)OCO2 | 79.1% (active) |

Reference: PubChem BioAssay AID2796 (The Scripps Research Institute Molecular Screening Center, 2010)
